FMDV inh: High Throughput Screening for Foot and Mouth Disease Virus Antivirals; FMDV antiviral cell-based qHTS; Potency, µM (titrated, usually from 57.9 µM), hits mostly inhibitors; 1.2% of 410,000 active; AID 1159524, 2015; calls by dose curve; tested in HEK293T cells; note: read-out not given here; nearly all actives have a fitted effect of over 45% in size
HCMV antiviral: qHTS Assay for inhibitors of the human cytomegalovirus (HCMV) | HFF cells, HCMV-luciferase reporter, 72 h; active compounds read low | activity change, negative = inhibition, % at 57.5 µM | 4.5% of 410,000 active | AID 1259415, 2018; in the data active = activity change below about -60%; inconclusive = no clear call, values can overlap the other calls; inactive = above about -39%
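HFF cells seeded 16 h at 37C, treated with compounds, infected with luciferase-reporter HCMV at MOI 1 PFU/cell; luciferase read at 72 h post infection, normalized to buffer-only and Salinomycin controls.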
Sm TGR block: qHTS Assay for the Inhibitors of Schistosoma Mansoni Peroxiredoxins | Schistosoma mansoni thioredoxin glutathione reductase (TGR), Q962Y6 | purified TGR, DTNB reduction, TNB absorbance 405 nm | Potency, µM (titrated, usually from 114 µM), most hits filed as inhibitors | 3% of 360,000 active | AID 485364, 2010; note: nearly all actives have a fitted effect of over 60% in size
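TGR 20 nM + NADPH 100 uM (dispensed conc.), cpd preinc 15 min RT; start with NADPH (500 uM addition) then DTNB (15 mM addition). Kinetic TNB absorbance, 405 nm filter. Four-parameter Hill fit across titration.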
FBPA Giardia inh: qHTS Assay for Inhibitors of Fructose-1,6-bisphosphate Aldolase from Giardia Lamblia; A8B2U2; purified Giardia FBPA; Potency, µM (highest dose often 59.6 µM), usual class: inhibitors; 0.71% of 290,000 active; note: nearly all actives have a fitted effect of over 55% in size
Target sequence (A8B2U2 whole entry, looked up): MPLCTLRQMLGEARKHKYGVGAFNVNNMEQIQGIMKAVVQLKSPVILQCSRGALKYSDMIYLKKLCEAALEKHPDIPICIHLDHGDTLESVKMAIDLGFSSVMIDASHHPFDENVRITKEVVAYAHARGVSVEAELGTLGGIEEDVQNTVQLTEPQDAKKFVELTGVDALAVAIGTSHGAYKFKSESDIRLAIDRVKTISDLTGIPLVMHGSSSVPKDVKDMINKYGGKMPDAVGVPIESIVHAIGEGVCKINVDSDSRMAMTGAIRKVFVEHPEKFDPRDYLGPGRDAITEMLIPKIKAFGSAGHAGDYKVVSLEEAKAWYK
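40 nM FBPA preincubated 10 min at RT with compound (up to 57.5 uM final), then substrate plus GAPDH/TPI/NAD/arsenate coupling and diaphorase/resazurin added. Fluorescence read after 20 min at RT, 525/598 nm.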
TbPYK inhibitor: qHTS of Trypanosoma Brucei Inhibitors. pyruvate kinase (Trypanosoma brucei), Q57TT1. TbPYK enzyme, Kinase-Glo Plus ATP luminescence, 45 min. Potency, µM (highest dose often 76.8 µM), usual class: inhibitors. 0.12% of 410,000 active. AID 624173, 2012; note: nearly all actives have a fitted effect of over 50% in size
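Assay buffer: 50 mM TEA pH 7.2, 100 mM KCl, 10 mM MgCl2, 0.05% BSA, 0.01% Tween-20. Pyruvate kinase from T. brucei plus substrate met compound, then ADP (130 uM final). Luminescence was read post 45 min RT.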
RE007 growth inh: qHTS Assay for Inhibitors of the HIV-1 protein Vpr; S. pombe RE007 Vpr strain, BacTiter-Glo ATP luminescence, 24 h; Potency, µM (top dose mostly 92.2 µM), actives largely listed as inhibitors; 0.21% of 360,000 active; AID 651644, 2012; active = well fitted falling curve with a large enough effect; inconclusive = small, poorly fitted or top-dose-only effect; inactive = no such curve, though single readings can be large or run the other way; note: nearly all actives have a fitted effect of over 50% in size
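Fission yeast RE007 carrying one integrated HIV-1 vpr copy, seeded at OD 0.01 in PMG+AL medium with 23 nL pinned compound. Grown 24 h at 30 degrees; viability read by BacTiter-Glo luminescence after 5 min.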
Of the large screens only hits and unclear results are named; the others gave an inactive call; ! = repeats disagree. Compounds with a hit are over-represented: about 7.7% of the library has one in this group of screens. Unless noted, calls come from the whole dose curve; as a rule, active = well fitted curve in the direction sought with a large enough effect; inconclusive = small, poorly fitted or top-dose-only effect, or another doubt; inactive = no such curve, though single readings can be large; an effect the other way counts as inactive or inconclusive.

O=C(OCc1ccccc1)N1CCOCCOCCN(C(=O)OCc2ccccc2)CCOCCOCC1	FMDV inh 22µM
O=C(c1ccc2c(=O)n(Cc3ccc4c(c3)OCO4)c(=S)[nH]c2c1)N1CCCCC1	none
CCc1cc(C(=O)NC2CCCc3c2cnn3-c2ccc(F)cc2F)no1 (configuration not stated)	FMDV inh inconclusive, HCMV antiviral -71 (no result: Sm TGR block, FBPA Giardia inh)
COCCCNC(=S)N/N=C/c1ccccc1O	HCMV antiviral -62
Cc1ccc(/C=C/C(=O)N2CCN(Cc3ccccc3)CC2)o1	Sm TGR block 14µM
CCCCN(C)C(=O)c1ccc2c(c1)N(Cc1cccc(Cl)c1)C(=O)c1ccccc1S2=O (configuration not stated)	HCMV antiviral -81.4 (no result: FBPA Giardia inh, RE007 growth inh)
COc1ccc(-n2ncc3c(N(C)C4CCCCC4)ncnc32)cc1	FMDV inh 10µM, HCMV antiviral -88
Cn1cccc1C(=O)N1CCC2(CCN(C(=O)Nc3cccc(F)c3)CC2)CC1	none (no result: HCMV antiviral, Sm TGR block, RE007 growth inh)
CCCN(CCC)CCCNC(=O)Cn1cnc2onc(-c3ccc(F)cc3)c2c1=O	none (no result: FBPA Giardia inh, RE007 growth inh)
COc1ccc(-n2c(C)cc(C(=O)CSc3ccc(NC(C)=O)cc3)c2C)cc1	none
O=C(COc1ccc2c(-c3ccccc3)cc(=O)oc2c1)Nc1ccc(CCO)cc1	FMDV inh inconclusive, HCMV antiviral -68
Cc1ccc(N2C(=O)CSC23C(=O)N(CC(=O)Nc2ccc(C)cc2C)c2ccccc23)cc1 (configuration not stated)	none (no result: FBPA Giardia inh, RE007 growth inh)
CC1NC2(C(=O)N(Cc3ccccc3)c3ccccc32)C2C(=O)N(c3ccccc3)C(=O)C12 (configuration not stated)	HCMV antiviral -97.8
Cn1c(=O)[nH]c(=O)c2c1nc(N/N=C/C(Br)=C/c1ccccc1)n2CCO	Sm TGR block 5µM, FBPA Giardia inh inconclusive
CCC1CCc2nc3sc(C(=O)Nc4ccc(C)cc4C)c(N)c3cc2C1 (configuration not stated)	none (no result: FBPA Giardia inh, RE007 growth inh)
Cc1ccc(NC(=O)c2ccc(F)c(S(=O)(=O)NCCc3ccccc3)c2)cc1F	HCMV antiviral -74.9 (no result: FBPA Giardia inh, RE007 growth inh)
CN(CC(=O)NCc1ccco1)S(=O)(=O)c1cccc2cccnc12	Sm TGR block 20µM
Cc1nnc(N(CCC#N)CCC#N)s1	HCMV antiviral -72
O=C(Cn1nc(C(F)(F)F)c2c1CCC2)Nc1ccc(Cl)cc1	none (no result: FBPA Giardia inh, RE007 growth inh)
O=C(c1ccccc1)c1ccc(OCC(O)CN2CCCCC2)cc1 (configuration not stated)	none
O=C(NCc1ccccc1Cl)c1ccc(NC(=O)c2nsc3ccccc23)cc1	none (no result: FBPA Giardia inh, RE007 growth inh)
COc1cc(CNCC2CCCO2)ccc1OCC(N)=O (configuration not stated)	none (no result: Sm TGR block)
CCN1CCN(C(=O)c2c(C)nn(-c3ccc(F)cc3)c2-n2cccc2)CC1	FMDV inh inconclusive (no result: FBPA Giardia inh, RE007 growth inh)
C[C@H](N)CCCC(C)(C)O	none (no result: FMDV inh, HCMV antiviral, Sm TGR block, TbPYK inhibitor, RE007 growth inh)
Cc1ccc2c(c1)-c1c(c(C(=O)NCCc3ccccc3)nn1C)CS2	none (no result: FBPA Giardia inh, RE007 growth inh)
Cc1nnc(Sc2cc(NCCCO)c([N+](=O)[O-])c3nonc23)s1	FMDV inh inconclusive, Sm TGR block 0.316µM, FBPA Giardia inh inconclusive
O=C(Nc1nc(-c2ccc(S(=O)(=O)N3CCCC3)cc2)cs1)c1ccco1	FMDV inh inconclusive, HCMV antiviral -65
COc1ccc(C(=O)NC(=S)NNC(=O)COc2ccccc2)cc1	FMDV inh 28µM (no result: Sm TGR block)
O=C(Nc1c2c(nn1-c1cccc(Cl)c1)CS(=O)(=O)C2)c1ccco1	Sm TGR block 45µM
Cc1ccc(-c2ccc([C@@H]3[C@@H](CO)N4C(=O)CN(C(=O)c5ccncc5)C[C@H]34)cc2)cc1	none (no result: FMDV inh, Sm TGR block, FBPA Giardia inh, TbPYK inhibitor, RE007 growth inh)
COc1cc(C(=O)NN=Cc2ccc(N(C)C)cc2)cc(OC)c1OC	HCMV antiviral -66 (no result: Sm TGR block, FBPA Giardia inh)
COc1ccccc1N1CCN(C(=O)CSc2nc(-c3ccco3)cc(C(F)(F)F)n2)CC1	FMDV inh inconclusive, Sm TGR block 35µM, TbPYK inhibitor inconclusive
